# Measurements published in PubChem BioAssay AID902 (National Center for Advancing Translational Sciences (NCATS), 2007).
# Among all 130,000 compounds or so, about 1,900 (1.5%) were called active. About 5% were inconclusive and are not listed. The call rests on the fitted dose curve; in most records, active means well fitted cell-killing curve with a large enough effect; inconclusive means small, poorly fitted or top-dose-only effect; inactive means no such curve, though single readings can be large or run the other way. For the sample, actives were picked, then their nearest neighbours and some compounds at random.
# Experiment: qHTS Screen for Compounds that Selectively Target Cancer Cells with p53 Mutations: Cytotoxicity of p53ts Cells at the Nonpermissive Temperature; further: nearly all actives have a fitted effect of over 55% in size
# Conditions: H1299-p53A138V viability at 39C, ATP luminescence, 24 h; series mostly up to 46.1 µM; activity change, negative = cell killing: at the top concentration
# Excerpt: NIH Chemical Genomics Center [NCGC] NIH Molecular Libraries Screening Centers Network [MLSCN] MLSCN Grant: 1 X01 MH079844-01 Assay Submitter (PI): Dr. SUN, YI, University of Michigan NCGC Assay Overview: Synthetic Lethal Screen for Compounds to Kill Cancer Cells with p53 Mutation. Tumor suppressor gene p53 serves as a major cellular barrier against tumorigenesis. […] The goal of this screening is to identify small molecule probes that selectively kill cancer cells with mutations in p53. This screening was carried out using two lines of H1299 lung cancer cells. The H1299-p53 A138V line express a temperature sensitive p53 mutant (p53ts) in which the mutant p53 protein (A138V) is in the mutant confirmation when grown at 39C (the nonpermissive temperature) and in the wild type conformation when grown at 32C (the permissive temperature). A H1299-neo line (p53 null) grown at both 39C and 32C were used as counter-screens to filter out false positive associated with temperature shifting. The small molecular compounds that selectively target mutant p53-containing cancer cells were selected as candidate probes for further study. A cytotoxicity assay based on the measurement of ATP contents in cells was used in this screen. Concentration-responses of all the compounds in the library collection were determined in qHTS using the cell lines and temperature conditions as above.
# NCGC Assay Protocol Summary: Both the H1299-p53A138V and H1299-neo cell lines were provided by Dr.Yi Sun, a PI at the University Michigan. The cells were maintained and cultured at 37C. The resuspended frozen cells were used to plate the cells in the 1536-well assay plates at a density of 600 cells per well in 5 ul medium. The assay plates with the cells were incubated at 37C for 16 to 30 hours before the experiments. The library compounds in DMSO solution were added to the cells in assay plates and incubated 24 hours at 39C (for mutant p53 conformation) or 32C (for normal p53 conformation as control). An ATP_lite assay kit (PerkinElmer) was used to determine the cell viability. Tomaxifen (100uM) was used as the positive control for cell killing. Data were normalized to the controls for basal activity (DMSO only) and 100% killing (100uM tamoxifen). AC50 values were determined from concentration-response data modeled with the standard Hill equation. P53 assay protocol: 1. Reagent; 5 uL H1299-p53A138V or H1299-neo cell cells/well 2. Time; overnight; 37C incubation 3. Compounds; 23 nL; 5.9 nM to 46 uM 4. Controls; 23 nL; Tamoxifen 100 uM 5. Time; 24 hr; 39C incubation 6. Reagent; 3 uL; ATP_Lite reagent 7. Time; 20 min; Room Temperature 8. Detection; Luminescence; Viewlux plate reader Keywords: p53, synthetic lethal, cancer, cell viability, cytotoxicity, H1299 cell line, luminescence, MLSMR, MLSCN, NIH Roadmap, qHTS, NCGC
# On the % scale 0 is the no-effect control and ±100 the full control effect; potency means the concentration at half of the fitted maximal effect.
Compound,"activity change, negative = cell killing",Potency
Cc1cccc(N2CCN(C(=O)c3ccc4c(c3)CCN4S(=O)(=O)c3ccccc3)CC2)c1C,-24.6% (inactive),–
O=C(CN1CCN(C2CCCCC2)CC1)Nc1ccccc1N1CCCCC1,–,15.8 µM (active)
CC1(C)N=C(SCc2ccccc2Cl)c2ccccc2N1,-9.3% (inactive),–
CC(C)c1ccc(-c2nn[nH]n2)cc1,–,12.6 µM (active)
CCOC(=O)c1c(C)[nH]c(C)c1S(=O)(=O)N1CCCC(C(=O)NCc2ccccc2Cl)C1 (stereo not given),2.61% (inactive),–
COC(=O)c1sc2ncccc2c1-n1c(C)ccc1C,-13.8% (inactive),–
COc1ccc(-n2cnc3cc(C(=O)NC4CCCC4)ccc32)cc1,14% (inactive),–
CCC(=O)N1CCc2cc(S(=O)(=O)NCCC(=O)Nc3cccc(C)c3C)ccc21,-12.6% (inactive),–
CCOc1ccc(CNC(=O)C2CCCN(S(=O)(=O)N(CC)c3ccc(OCC)cc3)C2)cc1 (stereo not given),-0.645% (inactive),–
c1ccc(-c2nc(NCc3ccco3)c3ccccc3n2)cc1,-12.3% (inactive),–
Cc1cn(C)c(CC(=O)NCc2ccc(Cl)cc2)c1C(=O)O,-8.42% (inactive),–
CC1CCN(S(=O)(=O)c2ccc3c(c2)N(CC(=O)NCCc2ccccc2)C(=O)CO3)CC1,-9.14% (inactive),–
CCCCOc1ccc(C(=O)N2CC(=O)Nc3ccc(Br)cc3C2c2ccc(F)cc2)cc1 (stereo not given),6.43% (inactive),–
CCCCOc1ccc(CN2C(=O)C(=O)c3cc(Br)cc(C)c32)cc1OC,–,7.94 µM (active)
O=C(c1cc(-c2ccc(F)cc2)on1)N1CCN(c2ccc(F)cc2)CC1,9.22% (inactive),–
CCc1nn(CC(=O)Nc2cccc(C)c2C)c(=O)c2cc3sccc3n12,9.89% (inactive),–
CNC(=O)CN1C(=O)c2cccnc2Sc2ccccc21,1.55% (inactive),–
CCOC(=O)c1cccc(NC(=O)C(Cc2ccccc2)NS(=O)(=O)c2cccc3nsnc23)c1 (stereo not given),12.9% (inactive),–
O=C(c1cccc(Br)c1)N1CCN(Cc2cc(=O)n3nc(-c4ccccc4)sc3n2)CC1,8.96% (inactive),–
COc1c2c(cc3occ(-c4ccc5c(c4)OCO5)c(=O)c13)OC(C)(C)C=C2,–,10 µM (active)
COc1ccccc1N1CCN(Cc2nnnn2CCc2ccccc2)CC1,6.43% (inactive),–
O=C(NCCS(=O)(=O)N1CCN(c2ccc(F)cc2)CC1)c1ccccc1Br,-17.1% (inactive),–
CC(C)c1ccc(NC(=O)c2cc(S(=O)(=O)N3CCc4ccccc4C3)ccc2F)cc1,–,31.6 µM (active)
Cc1cccc(-n2ccnc2SCC(=O)Nc2cc(C(F)(F)F)ccc2Cl)c1,-21.3% (inactive),–
CN(C)S(=O)(=O)c1ccc(C(=O)N(Cc2cccnc2)c2nc3c(F)cc(F)cc3s2)cc1,-14.5% (inactive),–

Compound,"activity change, negative = cell killing",Potency
COC(=O)c1sc(NC(=O)c2csc3c2CCCC3)nc1C,12.2% (inactive),–
c1c2c(cc3sc(N4CCCCC4)nc13)OCCO2,–,2 µM (active)
Cc1cccc(N2CCN(S(=O)(=O)c3ccc4[nH]c5c(c4c3)CCCCC5)CC2)c1C,7.92% (inactive),–
O=C(CN1CCCCC1)N1c2ccccc2Sc2ccc(C(F)(F)F)cc21,9.95% (inactive),–
Cc1ccccc1-n1c(C)cc(/C=C2\NC(=O)NC2=O)c1C,–,8.91 µM (active)
O=C(NCC(c1ccc2c(c1)OCO2)N1CCN(c2ccccc2)CC1)C(=O)Nc1ccccc1F (stereo not given),-23.6% (inactive),–
COc1ccc(Br)cc1CNC(=O)c1cc(=O)[nH]c2ccc(S(=O)(=O)N3CCCC3)cc12,-16.2% (inactive),–
Cc1ccc(CNC(=O)CN2CCN(Cc3ccc(Cl)cc3)C2=O)cc1,-8.84% (inactive),–
O=C(CN1CCCCCC1)N1c2ccccc2Sc2ccc(C(F)(F)F)cc21,-4.29% (inactive),–
CCc1ccc(CNC(=O)c2ccc(CS(=O)c3ccc(Br)cc3)o2)cc1 (stereo not given),-14.8% (inactive),–
CCC1(C)CC(=O)c2c(ccc3oc(C(=O)Nc4ccc(C(C)=O)cc4)c(C)c23)O1 (stereo not given),-27.1% (inactive),–
CC1CCc2noc(NC(=O)c3ccc([N+](=O)[O-])cc3)c2C1 (stereo not given),2.77% (inactive),–
CCCCN(CC)CCCNC(=O)Cn1ncc2c([nH]c3ccc(C)cc32)c1=O,-6.44% (inactive),–
CCC(CC)c1nn2cc(-c3ccccc3)nc2s1,–,6.31 µM (active)
COc1cccc(C(=O)N(Cc2cccc(Cl)c2)Cc2ccco2)c1,-0.301% (inactive),–
CC(=O)N1CCc2cc(Br)cc(S(=O)(=O)CCC(=O)NCCc3ccc(Cl)cc3)c21,-2.18% (inactive),–
CCOC(=O)C1=C(c2ccc(OC)cc2)C(=O)c2ccccc2C1=O,–,7.08 µM (active)
c1ccc(Nc2nc(-c3ccncc3)cs2)nc1,-29.8% (inactive),–
CCC(=O)Nc1cccc(C(=O)OCc2cc(=O)n3nc(CC)sc3n2)c1,-22.8% (inactive),–
COc1ccc(CC(=O)NCCc2sc3nc(-c4ccc(OC)cc4)nn3c2C)cc1,-18% (inactive),–
CC1=C(c2ccc(Cl)cc2)S(=O)(=O)N=C1N1CCN(c2cc(C)ccc2C)CC1,0.663% (inactive),–
COc1ccc(C(=O)Nc2nonc2-c2ccc(OC)c(OC)c2)cc1Cl,-26.9% (inactive),–
CC(C)(C)c1ccc(C(=O)N2CCC(c3nc(-c4ccc(S(=O)(=O)N5CCCC5)cc4)no3)CC2)cc1,-24.5% (inactive),–
CCOc1ccc(NC(=O)c2ncoc2-c2ccco2)cc1,–,7.94 µM (active)
Cc1ccc(CNC(=O)c2ccc(CS(=O)Cc3cccc(Cl)c3)o2)cc1 (stereo not given),-16.2% (inactive),–
